B2AR arrestin = agonists driving beta-arrestin recruitment to human beta2-adrenergic receptor; P07550; beta-arrestin recruitment to beta2AR, cell-based reporter; Potency, µM (titrated, usually from 46.1 µM), for the others: top-dose activation, most hits filed as activators; 330,000 tested, 0.02% active; AID 492947;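 note: potency is the fitted concentration of half-maximal effect; 0% = DMSO controls and full agonism = EC100 isoproterenol or metaproterenol; nearly all actives have a fitted effect of over 65% in size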
Target sequence (P07550 whole entry, looked up): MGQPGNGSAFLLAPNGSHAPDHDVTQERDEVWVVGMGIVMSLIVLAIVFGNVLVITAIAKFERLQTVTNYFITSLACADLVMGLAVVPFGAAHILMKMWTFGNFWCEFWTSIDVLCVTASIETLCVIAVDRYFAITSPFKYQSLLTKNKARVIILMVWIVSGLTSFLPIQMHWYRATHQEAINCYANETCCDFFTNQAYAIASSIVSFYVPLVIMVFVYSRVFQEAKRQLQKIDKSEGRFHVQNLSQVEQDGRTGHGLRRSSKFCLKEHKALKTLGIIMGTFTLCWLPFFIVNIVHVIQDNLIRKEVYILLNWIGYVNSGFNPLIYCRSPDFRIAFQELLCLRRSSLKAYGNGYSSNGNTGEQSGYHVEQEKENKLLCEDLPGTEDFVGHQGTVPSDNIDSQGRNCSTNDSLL
Mito fusion act = mitochondrial division inhibition or fusion activation; S. cerevisiae fusion-defective mutant growth rescue, CellTiterGlo 48 h; Potency, µM (highest dose often 46.1 µM), for inactives: at the highest dose growth rescue (activation), hits mostly activators; 320,000 tested, 0.23% active; AID 485298; note: potency is the fitted concentration of half-maximal effect; % of control where 0% means no effect; nearly all actives have a fitted effect of over 45% in size
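Yeast fusion mutant, YPEG (non-fermentable carbon), compound, 48 h at 37C non-permissive; CellTiterGlo added, 10 min RT, luminescence read. Rescued growth = division inhibition.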
uPA generation = inhibitors of cell surface uPA generation; cell surface uPA generation assay, qHTS; Potency, µM (highest dose often 38.3 µM), inactives show top-dose activity change, negative = inhibition, hits mostly inhibitors; 330,000 tested, 0.31% active; active = well fitted inhibition curve with a large enough effect; inconclusive = small, poorly fitted or top-dose-only effect; inactive = no such curve, though single readings can be large or run the other way; tested in mouse RAW 264.7 cells; note: potency is the fitted concentration of half-maximal effect; % is set by controls: 0 for no effect and ±100 for the full control effect; nearly all actives have a fitted effect of over 55% in size
ClpP mod = qHTS Assay for Activators of ClpP. ATP-dependent Clp protease proteolytic subunit (Bacillus subtilis (strain 168)), P80244. purified B. subtilis ClpP, FRET peptide cleavage, 20 min. Potency, µM (highest dose often 57.5 µM), without a hit: at the top dose activity change, negative = active. 340,000 tested, 1.9% active. AID 651965, 2013; active = well fitted falling curve with a large enough effect; inconclusive = small, poorly fitted or top-dose-only effect; inactive = no such curve, though single readings can be large or run the other way; note: potency is the fitted concentration of half-maximal effect; the source files actives as falling curves though it sought activators and does not explain the sign; nearly all actives have a fitted effect of over 65% in size
Target sequence (P80244 whole entry, looked up): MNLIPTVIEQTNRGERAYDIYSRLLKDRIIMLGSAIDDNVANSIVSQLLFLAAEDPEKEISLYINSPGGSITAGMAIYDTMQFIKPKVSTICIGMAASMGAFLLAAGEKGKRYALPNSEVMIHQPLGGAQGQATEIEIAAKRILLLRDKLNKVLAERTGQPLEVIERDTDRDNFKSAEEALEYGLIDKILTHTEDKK
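Buffer: 100 mM Tris/HCl pH8, 100 mM KCl, 0.05% low protease BSA, 2.5% glycerol, 0.01% Tween-20. ClpP 10 microg/mL final; 20 min RT; delta FRET normalized to ADEP and DMSO controls.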
Giardia killer = Giardia lamblia killing. 340,000 tested, 0.15% active. activity change, % at 7.66 µM, hits read low. AID 540267. Giardia lamblia trophozoite viability; in the data active = activity change below about -80%; inconclusive = between about -30% and that limit;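 note: parasites exposed to compound for two days anaerobically before the ATP read; % is set by controls: 0 for no effect and ±100 for the full control effect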
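Killing of trophozoites was scored by loss of ATP luminescence after a 48 hrs anaerobic exposure to compounds at 37 deg C, using 100 cells per well.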
p53 reactivator = restores transcriptional activity of mutant p53 | Potency, µM (series often up to 92.2 µM), for inactives: at the top dose activity change, positive = activation, actives largely listed as activators | 320,000 tested, 0.063% active | H1299 p53-A138V BP100-luciferase reporter, luminescence, 24 h; note: potency is the fitted concentration of half-maximal effect; % of control where 0% means no effect; nearly all actives have a fitted effect of over 45% in size
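p53-null H1299 cells stably carrying temperature-sensitive p53-A138V and a BP100-luciferase reporter were pinned with compounds (4-point, 1:5 series) and held 24 hrs at 37 deg C. Luminescence was read 10 min after detection reagent.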
* hit, by the source's call; ? = inconclusive; / = no result given; [ ] = remark or other dose. This is a sample that favours compounds with a hit; in the whole collection about 2.1% have one here. Unless noted, calls come from the whole dose curve; as a rule, active = well fitted curve in the direction sought with a large enough effect; inconclusive = small, poorly fitted or top-dose-only effect, or another doubt; inactive = no such curve, though single readings can be large; an effect the other way counts as inactive or inconclusive.

SMILES	B2AR arrestin	Mito fusion act	uPA generation	ClpP mod	Giardia killer	p53 reactivator
Cc1ccc(-n2nc(C)c(NC(=O)COC(=O)c3ccccc3NCCO)c2C)cc1	0%	-3%	0%	28µM*	8	-2%
N#Cc1c2n(c3c(=O)[nH]cnc13)CCCC2	-1%	2%	7%	2%	8	-5%
CCC(=O)N1CCN(c2ccccc2NC(=O)c2ccc([N+](=O)[O-])o2)CC1	0%	28%	-3%	/	-90*	?
COc1ccc(-c2nc(-c3cccc(C)c3)nc(Cl)c2C#N)cc1	-1%	2%	/	/	/	18%
O=C(c1ccc(Cl)c([N+](=O)[O-])c1)N1CCN(C(=O)c2ccco2)CC1	0%	3%	-6%	-2%	20	15%
CCOc1ccc2[nH]c(=O)c(CN(Cc3ccco3)C(=O)c3cccc(F)c3)cc2c1	-1%	-1%	4%	32µM*	8	5%
Cc1ccsc1C(=O)OCC(=O)NCc1ccco1	0%	2%	1%	3.2µM*	0	6%
COc1ccc(CC(=O)Nc2oc(-c3ccccc3)c(-c3ccccc3)c2C#N)cc1OC	0%	-6%	-4%	32µM*	1	4%
CCc1ccc(N(C)S(=O)(=O)c2ccc3[nH]cc(C(=O)NCC4CCCO4)c(=O)c3c2)cc1 (configuration not stated)	/	/	/	-19%	/	/
CC1(C)CC(=O)C2=C(C1)c1c(ccc3ccccc13)NC2c1ccc(Br)o1 (configuration not stated)	0%	13%	-13%	13µM*	17	3%
COc1ccc(C(=O)Nc2ccc3[nH]ncc3c2)cc1	-1%	-1%	3.2µM*	-5%	?	?
Cc1cc(NCCCn2ccnc2)n2ncc(-c3ccc(Cl)cc3)c2n1	0%	3%	-21%	20µM*	-3	?
CCOc1ccc2[nH]c(=O)c(CN(CCO)C(c3nnnn3C3CCCCC3)C(C)C)cc2c1 (configuration not stated)	0%	3%	0%	-19%	10	0%
CCOC(=O)c1cc2c(=O)n3ccccc3nc2n(Cc2ccco2)c1=NC(=O)c1ccccc1Br	/	/	/	4%	/	/
CCc1ccc2[nH]c(=O)c(CN(Cc3ccccc3)Cc3nnnn3Cc3ccccc3)cc2c1	/	/	/	25µM*	-9	/
N#Cc1nc(-c2cccs2)oc1N1CCN(Cc2ccccc2)CC1	-1%	?	-3%	25µM*	0	?
O=C(O)COc1ccc(/C=N/NC(=O)c2cn(-c3ccccc3)nc2-c2ccccc2)cc1	1%	-3%	-5%	/	-3	1%
COc1ccc2cc(S(=O)(=O)NC3CC(C)(C)NC(C)(C)C3)ccc2c1	0%	1%	1%	28µM*	-4	1%
O=C(Nc1ccc(-c2nc3ccccc3o2)cc1)C1CCCO1 (configuration not stated)	0%	8%	/	16µM*	-28	/
c1cnc2[nH]ccc2c1	/	/	/	-7%	/	/
CCOc1ccc2c(=O)c(Oc3ccccc3OCC)coc2c1	0%	1%	-1%	-5%	23	21%
CN1C(CCl)Nc2cc(Cl)c(S(N)(=O)=O)cc2S1(=O)=O (configuration not stated)	/	/	0%	14µM*	3	/
COCCN1C(=O)CCC1(C)C(=O)Nc1ccc2c(c1)OCCO2 (configuration not stated)	/	/	/	-2%	/	/
O=C(NCc1nnnn1-c1ccc(F)cc1)c1ccc([N+](=O)[O-])o1	1%	1%	-11%	/	-95*	-24%
CCN1CCN(c2ccc(S(=O)(=O)N3CCCCC3)cc2NC(=O)c2cc3ccccc3o2)CC1	0%	3%	-5%	16µM*	-3	2%
SMILES	B2AR arrestin	Mito fusion act	uPA generation	ClpP mod	Giardia killer	p53 reactivator
O=C1CC(C(=O)Nc2ccc(C(=O)O)cc2)C(c2ccccc2)O1 (configuration not stated)	4%	2%	-1%	-3%	-2	11%
CC1=C(c2ccc(C)c(C)c2)S(=O)(=O)N(Cc2ccc(C(=O)NCc3ccccc3F)cc2)C1=O	/	/	/	14µM*	/	/
CC(=O)Nc1ccc(-c2cc(-c3ccccc3)nc(-c3ccccc3)n2)cc1	-1%	0%	-6%	28µM*	-11	-8%
O=c1c2c3c(sc2n(Cc2ccc(F)cc2Cl)c(=O)n1-c1ccc(Cl)cc1)CCC3	/	/	/	2%	/	/
Cc1cccc(C)c1NC(=O)C(c1ccc(C(F)(F)F)cc1)n1c(=O)c(-c2cc3ccccc3[nH]2)nc2ccccc21 (configuration not stated)	/	/	/	18%	/	/
COC(=O)c1c(N(S(C)(=O)=O)S(C)(=O)=O)sc2c1CCN(c1ncc(C(F)(F)F)cc1Cl)C2	0%	-4%	-1%	-19%	9	-2%
c1ccc2c(c1)oc1c(-c3cccc4nccn34)cccc12	/	/	/	4%	/	/
Cc1ccccc1N=Cc1cccc(O)c1O	3%	-6%	-11%	1%	12	-20%
Cc1cc(C)cc(OC(C)c2ccnc3nc(/N=C/N(C)C)nn23)c1 (configuration not stated)	0%	2%	/	28µM*	4	-1%
CN(Cc1ccccc1)C(=O)c1cc(-c2cccc(Cl)c2)on1	/	/	/	-1%	/	/
Cc1ccc(-c2c3c(=O)n(C)c(=O)n(C)c3cn2Cc2ccccc2)cc1	-2%	7%	-1%	-4%	2	-3%
CCCOc1ccc(S(=O)(=O)Nc2ccccn2)c2ccccc12	-1%	1%	3%	-2%	-16	/
Cc1ccc(N=C2NC(=O)/C(=C/c3cccn3C)S2)cc1	0%	1%	2.8µM*	0%	-16	28%
COc1ccc(C2CC(c3ccc4ccccc4c3)=NN2C(=O)CSc2ncccn2)cc1 (configuration not stated)	0%	12%	0%	22µM*	-4	?
CCOc1cc(S(=O)(=O)N2CC=C(c3ccc(F)cc3)CC2)c(OCC)cc1-n1cnnn1	0%	-12%	2%	?	-10	-6%
COc1ccc(C2Nc3ccccc3C(=O)N2c2ccc(C)cc2)cc1Cn1cc([N+](=O)[O-])cn1 (configuration not stated)	0%	5%	-8%	-10%	-14	26%
Cc1ccc(N2C(=O)[C@@H]3CSC(c4ccc(Cl)cc4)N3C2=O)cc1 (some centres not stated)	/	/	/	3%	/	/
Cc1nc2ccc(S(=O)(=O)Nc3cccc(-c4nc5cccnc5s4)c3)cc2s1	-2%	16µM*	?	-15%	-10	5%
COCCCNC(=O)c1ccccc1NS(=O)(=O)c1ccc(C)cc1	0%	-2%	0%	-29%	-13	-18%
O=C(N/N=C/c1ccc([N+](=O)[O-])o1)c1cn(-c2ccccc2)nc1-c1ccccc1	0%	2%	6%	/	-95*	12%
O=C(Nc1nc(COc2ccccc2)cs1)c1ccccc1F	-1%	16µM*	-2%	645%	19	?
COc1cc(C2CC(=O)N(Cc3ccc(F)cc3)c3ccccc3S2)cc(OC)c1OC (configuration not stated)	/	/	/	0%	/	/
c1ccc(-c2nc3ccccc3[nH]2)cc1	0%	-13%	?	4%	-29	/
Nc1ccc(/C=C/c2cccc3cccnc23)cc1	/	/	/	-2%	/	/

Bioassay records: PubChem BioAssay, National Center for Advancing Translational Sciences (NCATS)
